Results from PubChem BioAssay.
Records with an inconclusive call do not appear. Activity calls are given as the source filed them. Unless noted, the limit is not given here; nearly all actives have AC50 up to about 26 µM.

Key:
[1] = viability loss in pontine glioma line – cell-based, SU-DIPG-XVII, MIPE5.0, CellTiter-Glo, qHTS, dose response (AID 1347060); conditions: CellTiter-Glo ATP luminescence;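 as to AC50: cells exposed to compound for 48 hours before viability readout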
[2] = viability loss in pontine glioma line – cell-based, SU-DIPG-XIII, MIPE4.0, CellTiter-Glo, qHTS, dose response (AID 1347061; cut-off not given, nearly all actives have AC50 up to about 37 µM;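 also: cells exposed to compound for 48 hours before readout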); conditions: CellTiter-Glo ATP luminescence
[3] = viability loss in pontine glioma line – cell-based, JHH-DIPG-1, MIPE4.0, CellTiter-Glo, qHTS, dose response (AID 1347062; cut-off not given, nearly all actives have AC50 up to about 27 µM;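 as to AC50: cells exposed to compound for two days before readout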); conditions: JHH-DIPG-1 viability, CellTiter-Glo ATP luminescence
[4] = viability loss in pontine glioma line – cell-based, SU-DIPG-IV, MIPE4.0, CellTiter-Glo, qHTS, dose response (AID 1347063; cut-off not given, nearly all actives have AC50 up to about 30 µM;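 also: compound exposure lasted 48 hours before the viability readout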); conditions: CellTiter-Glo ATP luminescence
[5] = viability loss in pontine glioma line – cell-based, SU-DIPG-XIII, MIPE5.0, CellTiter-Glo, qHTS, dose response (AID 1347064; cut-off not given, nearly all actives have AC50 up to about 23 µM;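 as to AC50: cells exposed to compound for 48 hours before the viability read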); conditions: CellTiter-Glo ATP luminescence
[6] = viability loss in pontine glioma line – cell-based, SU-DIPG-XXV, MIPE5.0, CellTiter-Glo, qHTS, dose response (AID 1347065); conditions: CellTiter-Glo ATP luminescence;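 also: cells exposed to compound for 48 hours before ATP readout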
[7] = growth inhibition of DIPG cells – cell-based, MIPE4.0 library, CellTiter-Glo luminescence, qHTS (AID 1347066; cut-off not given, nearly all actives have AC50 up to about 30 µM;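 also: cells exposed to compound for 48 hours before readout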); conditions: SU-DIPG-VI viability, CellTiter-Glo ATP luminescence
[8] = JHH-DIPG-1 glioma cell viability, MIPE5.0 library, CellTiter-Glo luminescence, qHTS (AID 1347067); conditions: JHH-DIPG-1 glioma viability, CellTiter-Glo ATP luminescence;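 also: cells exposed to compound for 48 hours before readout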
[9] = compounds altering HSF1 focus formation in cells – imaging, Selleck Cancer Library (AID 1347162; in the data active = plate-normalised HSF1 focus index below about 0.46); conditions: human cells, HSF1 nuclear foci imaging, at 10 µM; SSMD: measured here: HSF1 foci SSMD mean; cell count: measured here: cell number; plate-normalised HSF1 focus index: stronger effect = lower value
[10] = growth inhibition of DIPG cells – cell-based, MIPE5.0 library, qHTS (AID 1347068; cut-off not given, nearly all actives have IC50 up to about 30 µM;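 also: cells exposed to compound for 48 hours before viability readout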); conditions: SU-DIPG-XXV viability
[11] = viability loss with induced miR-34 in A549 – imaging, A549 dox-inducible miR-34, nuclei and caspase counts, primary screen (AID 1347080;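 active = compounds whose cell count with miR-34 switched on is under 0.7 times the count with it off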); conditions: A549 miR-34 inducible, Hoechst nuclei count, 48 h
[12] = MELAS cybrid and Rieske KO viability enhancers – cell-based, MELAS cybrids, Rieske KO mouse fibroblasts, CellTiter-Glo, primary screen (AID 1508586;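 active = mean z-score across replicates of 1.96 or higher in either the MELAS or the Rieske mutant cell line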;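 also: z relative to plate mean and SD of compound and empty wells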); conditions: low glucose

CN(C)CCN(C)C(=O)c1ccc(NC(=O)Nc2ccc(-c3nc(N4CCOCC4)c4ccn(CC(F)(F)F)c4n3)cc2)cc1
1.02: SSMD [9]
active: AC50 [1] 0.235 µM | AC50 [2] 0.743 µM | AC50 [3] 0.469 µM | AC50 [4] 0.0332 µM | AC50 [5] 0.742 µM | AC50 [6] 0.332 µM | AC50 [7] 0.662 µM | AC50 [8] 1.48 µM
7060: cell count [9]
inactive: plate-normalised HSF1 focus index [9] 1.06

NC(=O)Nc1cc(-c2ccc(CN3CCOCC3)cc2)sc1C(N)=O
active: AC50 [1] 1.32 µM | AC50 [2] 18.7 µM | AC50 [3] 20.9 µM | AC50 [4] 16.6 µM | AC50 [5] 13.2 µM | AC50 [6] 0.934 µM | AC50 [8] 5.25 µM | IC50 [10] 2.95 µM

COc1ccc(-n2nc(C(N)=O)c3c2C(=O)N(c2ccc(N4CCCCC4=O)cc2)CC3)cc1
0.921: fold change ([11]; measured here: relative caspase fold change +Dox/-Dox)
8900: cell count ([11]; measured here: total cells without miR-34 induction)
8080: cell count ([11]; measured here: total cells with miR-34 induction, stronger effect = lower value)
-0.309: z-score ([12]; Rieske KO mouse fibroblast survival, CellTiter-Glo 72 h)
inactive: outcome [1] | outcome [2] | outcome [3] | outcome [4] | outcome [5] | outcome [6] | outcome [7] | outcome [8] | fold change ([11]; stronger effect = lower value, cell number ratio, induced over uninduced) 0.908 | z-score ([12]; MELAS cybrid survival, CellTiter-Glo 48 h, stronger effect = higher value) -0.515

C[C@@H]1CCN(C(=O)CC#N)C[C@@H]1N(C)c1ncnc2[nH]ccc12
7280: cell count [9]
3.28: SSMD [9]
inactive: outcome [1] | outcome [2] | outcome [3] | outcome [4] | outcome [5] | outcome [6] | outcome [7] | outcome [8] | plate-normalised HSF1 focus index [9] 1.17
